Compound activity as filed in PubChem.
Tau fluor cs: counter-screen for tau fibril formation inhibitors | tau K18 P301L Alexa594 fluorescence, heparin fibrillization | actives 0.93% (n = 280,000) | Potency, µM (titrated, usually from 57.7 µM), inactives show top-dose activity change, negative = decrease | AID 1463; note: % is set by controls: 0 for no effect and ±100 for the full control effect; nearly all actives have a fitted effect of over 55% in size
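Human tau K18 P301L (15 uM unlabeled, 0.24 uM Alexa 594-labeled) in 100 mM sodium acetate pH 7 with 20 uM heparin, 6 hr at 37 C. ThT 30 uM added, 1 hr ambient; Alexa 594 FP and total fluorescence read at 555/632 nm.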
Tau ThT inhib: tau fibrillization inhibition (ThT binding); Potency, µM (titrated, usually from 57.4 µM), for the others: top-dose activity, negative = inhibition, usual class: inhibitors; AID 1460; P10636; recombinant tau K18 P301L (four-repeat tau fragment), heparin-induced fibrillization, ThT fluorescence; actives 2.1% (n = 270,000); note: % is set by controls: 0 for no effect and ±100 for the full control effect; nearly all actives have a fitted effect of over 55% in size
Target sequence (P10636 561-689 P618L limits assumed): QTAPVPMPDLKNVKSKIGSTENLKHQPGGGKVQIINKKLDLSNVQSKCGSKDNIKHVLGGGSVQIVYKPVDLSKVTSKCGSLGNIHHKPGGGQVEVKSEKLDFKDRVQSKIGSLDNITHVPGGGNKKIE
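Heparin-induced fibrillization of the P301L-mutant K18 repeat-domain fragment of human tau was followed by ThT binding in quantitative high-throughput format.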
HTT cytoprotect: Huntington cell model cytoprotection by ATP luminescence; PC12 HTT-Q103 induced, cytoprotection, ATP luminescence, 40 h; Potency, µM (titrated, usually from 56.4 µM), for inactives: cytoprotection (ATP increase), actives largely listed as activators; actives 0.14% (n = 230,000); AID 1471; note: % of control where 0% means no effect; nearly all actives have a fitted effect of over 45% in size
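Stable PC12 Q103-GFP cells in serum-supplemented, phenol red-free DMEM; induction by tebufenozide at 100 nM final; compound dose series; cell viability quantified luminescently from ATP.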
Tau fibril FP: inhibitors of human tau fibril formation | actives 0.39% (n = 280,000) | K18 P301L tau heparin fibrillization, Alexa594 FP, 6 h | Potency, µM (titrated, usually from 57.7 µM), for the others: at the highest dose activity, negative = inhibition, actives largely listed as inhibitors; note: % is set by controls: 0 for no effect and ±100 for the full control effect; nearly all actives have a fitted effect of over 55% in size
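Quantitative HTS format: compounds meet 15 uM recombinant K18 P301L tau and Alexa 594-tau tracer in 100 mM sodium acetate pH 7; 20 uM heparin triggers fibrillization at 37 C over 6 hr; FP gives the signal.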
HTT aggregate: mutant huntingtin aggregation inhibition; PC12 HttQ103-GFP aggregates, Acumen cytometry, 40 h; actives 1.1% (n = 220,000); Potency, µM (titrated, usually from 46.1 µM), without a hit: at the highest dose activity change, negative = inhibition, usual class: inhibitors; note: % is set by controls: 0 for no effect and ±100 for the full control effect; nearly all actives have a fitted effect of over 60% in size
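Quantitative HTS on tebufenozide-induced (100 nM) PC12 cells stably expressing polyQ103 Huntingtin exon 1–GFP. Reduction of bright GFP aggregates, detected by laser scanning cytometry after lysis, identified actives across the titration.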
The depositor's hits bear a star; ? = inconclusive; . = not tested or not shown; [ ] = another dose, or the depositor's remark. Only some compounds are listed: those with a hit (about 3.7% of all), similar ones and a draw of the others. Calls come from the whole dose curve; as a rule, active = well fitted curve in the direction sought with a large enough effect; inconclusive = small, poorly fitted or top-dose-only effect, or another doubt; inactive = no such curve, though single readings can be large; an effect the other way counts as inactive or inconclusive. Potency is the fitted concentration of half-maximal effect.

SMILES	Tau fluor cs	Tau ThT inhib	HTT cytoprotect	Tau fibril FP	HTT aggregate
O=C(c1nnsc1S(=O)c1ccc(Cl)cc1)N1CCOCC1 (stereo unspecified)	-13%	?	-153%	?	11µM*
CCCCCCNC(=O)Nc1ccc(S(=O)(=O)Nc2ccc(CCNC[C@H](O)COc3ccc(O)cc3)cc2)cc1	13µM*[quencher]	?	-224%	?	.
CC[n+]1c(/C=C/Nc2ccccc2)sc2ccccc21	28µM*[fluorescent]	?	-48%	1%	11µM*
CC(=O)Nc1cccc(-c2csc(Nc3ccccn3)n2)c1	?	?	-57%	1%	-20%
CCC1CN(C(=O)N2CCC(C(=O)NCc3ccccc3F)CC2)c2ccccc2O1 (stereo unspecified)	-11%	5%	.	-3%	.
CCOc1ccccc1CNC(=O)C(CC)n1nc(C)c2c(C)n(-c3ccccc3)nc2c1=O (stereo unspecified)	5%	2%	.	11%	.
COc1ccc(/C=C/C(=O)Nc2ccc3nc(N4CCCCC4)cc(C)c3c2)cc1OC	7.9µM*[quencher]	2.8µM*	.	?	.
O=C(CN1CCN(Cc2ccc(Cl)cc2)CC1)N/N=C/c1c[nH]c2ccccc12	?	-17%	-6%[10 µM]	?	32%
CC(C)c1ccc(NC(=O)CN2C=NS(=O)(=O)c3ccccc32)cc1	13%	12%	.	?	.
CS[C@@H](CC(=O)O)C(=O)O	.	.	-13%[10 µM]	.	.
Cc1ccc(Nc2nc(-c3ccc(O)c(O)c3)cs2)nc1	14µM*[quencher]	10µM*	-23%[10 µM]	14%	-16%[9.22 µM]
Cc1ccc(S(=O)(=O)O[C@@H]2[C@H]([C@@H]3COC(C)(C)O3)O[C@H]3OC(C)(C)O[C@@H]32)cc1	.	.	8%[10 µM]	.	.
CCOC(=O)C[n+]1c(C)sc2ccc(OC)cc21	-19%	28µM*	-5%	?	16%
CC1=Nc2ccccc2/C1=C\c1nc(-c2ccccc2)oc1O	7.9µM*[quencher]	5µM*	?	?	9%
CCOc1cc(C2C(C(=O)OC)=C(C)NC3=C2C(=O)c2ccccc23)ccc1OC (stereo unspecified)	?	?	.	5%	.
Cc1cc(C)c2c(N)c(C(=O)c3ccccc3)sc2n1	-28%	-15%	-4%[10 µM]	-2%	-21%[9.22 µM]
CCCCN1C(=O)C2(NNc3ccccc3O2)c2ccccc21 (stereo unspecified)	11µM*[quencher]	11µM*	6%	-13%	28%
CN(CC(=O)O)CC(=O)O	.	.	13%[10 µM]	.	.
COc1ccc(CN[C@H](C)C(=O)O)cc1	.	.	8%[10 µM]	.	.
C=C1CCC2C(C)(CO)C(O)CCC2(C)C1C/C=C1\C(=O)OCC1O (stereo unspecified)	0%	-4%	17%[1.9 µM]	-3%	.
O=C(O)CCN1C(=O)/C(=C\c2cccc(OCC(=O)Nc3ccc(Cl)cc3)c2)SC1=S	-16%	13µM*	-4%[10 µM]	-4%	12%[9.22 µM]
O=C(CSc1nc(-c2ccccc2)c(-c2ccccc2)[nH]1)Nc1ccc2c(c1)OCO2	?	-6%	6%[10 µM]	5%	-5%
C[C@@H]1CCCN(CP(=O)(c2ccccc2)c2ccccc2)C1	.	.	-1%[10 µM]	.	.
O=C(O)c1ccccc1C(=O)Nc1ccc(Br)c(C(F)(F)F)c1	-6%	-7%	4%[10 µM]	-7%	8%[9.22 µM]
O=C(CSc1ncc(-c2ccc(Cl)cc2)[nH]1)Nc1ccccc1F	14µM*[quencher]	-22%	.	-4%	.
SMILES	Tau fluor cs	Tau ThT inhib	HTT cytoprotect	Tau fibril FP	HTT aggregate
COc1cc(/C=C(/C#N)c2nc(-c3cc4ccccc4oc3=O)cs2)cc([N+](=O)[O-])c1O	?	?	-8%[10 µM]	?	1%[9.22 µM]
CN(C)S(=O)(=O)c1ccc(-c2csc(N/N=C/c3ccco3)n2)cc1	?	?	21%[10 µM]	10%	0%[9.22 µM]
COc1ccc2[nH]cc(CCNc3cc(-c4c(C)noc4C)ncn3)c2c1	.	.	-45%	.	.
O=C1c2cccc3cccc(c23)C(=O)N1CC1CCN(CC(O)COc2ccc3ccccc3c2)CC1 (stereo unspecified)	16µM*[quencher]	13µM*	-27%	-5%	?
C=Cc1ccc(CN2C(=O)N(c3ccc(CC)cc3)S(=O)(=O)c3ccccc32)cc1	-1%	13%	.	?	.
Cc1[nH]c2ccccc2c1C(=O)COC(=O)c1c(-c2c(F)cccc2Cl)noc1C	?	9%	11%[10 µM]	14µM*	?
CCCCCC(=O)/C=C/[C@@H]1[C@@H](C/C=C\CCCC(=O)O)[C@@H](O)C[C@H]1O	-1%	-6%	-15%	2%	.
CN(CC/C=C1/c2ccccc2CSc2ccccc21)CCCO	-12%	?	.	3%	?
CCOC(=O)c1sc(NC(=O)CSc2nc(C)cc(C)n2)c(C#N)c1C	-25%	-17%	-8%	4%	-12%
Cc1cc2nc3c(=O)[nH]c(=O)[nH]c3nc2c([N+](=O)[O-])c1N	?	14µM*	12%[10 µM]	?	-1%
CCOc1c(OC(C)=O)ccc(/C=C2\N=C(SCC)SC2=O)c1[N+](=O)[O-]	18µM*[quencher]	14µM*	-7%	?	12%
COC(=O)c1ccc(N2NC(=O)/C(=C/c3ccc(-c4ccc(Cl)c(C(=O)O)c4)o3)C2=O)cc1	?	6.3µM*	.	?	.
CCCC(=O)Nc1nnc(S(=O)(=O)N(C)c2ccccc2)s1	?	2.5µM*	.	-7%	.
Cc1nn(C(C)(C)C)c(OC(=O)c2cccs2)c1S(=O)(=O)c1ccccc1	-3%	-11%	-16%[0.074 µM]	5%	13µM*
COc1ccc(N=c2ssnc2Cl)cc1	-24%	13µM*	-4%[10 µM]	?	9%
O=C(Nc1ccc(-c2csc(Nc3ccccc3)n2)cc1)c1cccc(C(F)(F)F)c1	?	?	16%[10 µM]	1%	2%[9.22 µM]
C=C(C)COc1ccc(-c2n[nH]c(C)c2-c2ccc(OC)c(OC)c2)c(O)c1	14µM*[quencher]	-9%	-48%[10 µM]	-10%	-23%[9.22 µM]
Nc1sc(-c2ccccc2)cc1C(=O)N/N=C/c1ccc(Cl)cc1	14µM*[quencher]	4µM*	3%[10 µM]	-4%	10%[9.22 µM]
COc1cccc(OCCNc2cc(Cl)ccc2[N+](=O)[O-])c1	-30%	8.9µM*	4%[10 µM]	-4%	1%
COc1ccc(C(=O)CSc2cc(C)nc3nc(C)nn23)cc1OC	2%	?	13µM*	-8%	.
Cc1oc2c(c1C(=O)c1ccc(Cl)cc1)C(=O)C(=O)c1ccccc1-2	-28%	2.2µM*	-109%	?	?
O=C(Cc1ccc(Cl)cc1)c1c(O)cc(O)cc1O	16µM*[quencher]	?	-5%[1.9 µM]	-13%	.
CCOC(=O)N1C/C(=C\c2ccccc2)C(=O)/C(=C/c2ccccc2)C1	-10%	14µM*	-7%[10 µM]	?	5%[9.22 µM]
COc1ccc(/C=C/C(=O)Nc2ccc3nc(N4CCC(C)CC4)cc(C)c3c2)cc1	4µM*[quencher]	?	.	13%	.
NC(=S)Nc1cccc2cccnc12	-8%	-6%	36%	-4%	-18%
Clc1nc2ccccc2nc1Cl	.	.	21%	.	.
CN(C(=O)Nc1ccccc1)C1CCS(=O)(=O)C1 (stereo unspecified)	3%	-4%	-4%[10 µM]	4%	-4%
CCOc1ccc(OCC)c(NC(=O)C2CCN(S(=O)(=O)c3ccc(Br)s3)CC2)c1	-14%	-1%	.	-6%	.
Cc1cccc(NC(=S)N(CCCN2CCOCC2)Cc2cn(C)c3ccccc23)c1	-24%	-4%	-39%[10 µM]	2%	8.9µM*
